# Assay outcomes as filed in PubChem.
# A selection: hits, their analogues and other compounds. The true share with any hit is near 12%.
# Sfp inh: qHTS Assay for Inhibitors of Bacillus subtilis Sfp phosphopantetheinyl transferase (PPTase). Biochemical Sfp PPTase activity, qHTS. Potency, µM, without a hit: largest response in the series, negative = inhibition, most hits filed as inhibitors. 310,000 tested, 3.5% active. AID 1490, 2009;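 also: the enzyme is Sfp with the accession as filed and its product quenches rhodamine fluorescence; 0% = enzyme reaction without inhibitor and -100% = no enzyme wells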
#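 Buffer: 50 mM Hepes-Na pH 7.6, 10 mM MgCl2, 0.01% Nonidet P-40, 0.01% BSA. Enzyme 15 nM, pre-exposed to compound 15 min; substrates then added and fluorescence change tracked over 30 min.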
# RORg inh: qHTS for inhibitors of ROR gamma transcriptional activity; Drosophila S2 Gal4-RORgamma UAS-luciferase reporter, 20 h; Potency, µM (series often up to 53.6 µM), for inactives: top-dose activity change, negative = inhibition, most hits filed as inhibitors; 310,000 tested, 5.4% active; AID 2551, 2010; also: nearly all actives have a fitted effect of over 60% in size
#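 Schneider cells (Drosophila), stable Gal4 DBD–ROR gamma + UAS-luc; 1 hr cmpd preincubation; Cu2+ induction 700 uM final; 20 hr ambient; luminescence.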
# Gal4-VP16 FLuc: VP16 counterscreen qHTS for inhibitors of ROR gamma transcriptional activity; Drosophila S2 Gal4-VP16 UAS-luciferase, luminescence, 20 h; Potency, µM (titrated, usually from 53.6 µM), without a hit: at the highest dose activity, negative = inhibition, most hits filed as inhibitors; 310,000 tested, 3.5% active; AID 2546, 2010;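 also: Gal4-VP16 expression switched on by copper sulfate through the metallothionein promoter; nearly all actives have a fitted effect of over 50% in size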
# ALDH1A1 inh: qHTS Assay for Inhibitors of Aldehyde Dehydrogenase 1 (ALDH1A1) | Aldehyde dehydrogenase 1A1 (Homo sapiens), P00352 | Purified ALDH1A1, NADH fluorescence, propionaldehyde substrate | Potency, µM (series often up to 75.3 µM), without a hit: top-dose activity, negative = inhibition, usual class: inhibitors | 220,000 tested, 7.3% active; active = well fitted inhibition curve with a large enough effect, not every such curve was filed as active; inconclusive = small, poorly fitted or top-dose-only effect, or another doubt; inactive = no such curve, though single readings can be large or run the other way;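 also: plate controls were no enzyme wells and a reference inhibitor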
# PLK1 PBD block: qHTS for Inhibitors of PLK1-PDB (polo-like kinase 1 - polo-box domain): Primary Screen | Potency, µM, for the others: max response, negative = inhibition, actives largely listed as inhibitors | Plk1 PBD binding of FITC phosphopeptide, fluorescence polarization | Serine/threonine-protein kinase PLK1 (Homo sapiens), P53350 | 360,000 tested, 2.8% active; also: series mostly up to about 57 µM; nearly all actives have a fitted effect of over 65% in size
# Target sequence (P53350 whole entry, looked up, the tested form may be a part): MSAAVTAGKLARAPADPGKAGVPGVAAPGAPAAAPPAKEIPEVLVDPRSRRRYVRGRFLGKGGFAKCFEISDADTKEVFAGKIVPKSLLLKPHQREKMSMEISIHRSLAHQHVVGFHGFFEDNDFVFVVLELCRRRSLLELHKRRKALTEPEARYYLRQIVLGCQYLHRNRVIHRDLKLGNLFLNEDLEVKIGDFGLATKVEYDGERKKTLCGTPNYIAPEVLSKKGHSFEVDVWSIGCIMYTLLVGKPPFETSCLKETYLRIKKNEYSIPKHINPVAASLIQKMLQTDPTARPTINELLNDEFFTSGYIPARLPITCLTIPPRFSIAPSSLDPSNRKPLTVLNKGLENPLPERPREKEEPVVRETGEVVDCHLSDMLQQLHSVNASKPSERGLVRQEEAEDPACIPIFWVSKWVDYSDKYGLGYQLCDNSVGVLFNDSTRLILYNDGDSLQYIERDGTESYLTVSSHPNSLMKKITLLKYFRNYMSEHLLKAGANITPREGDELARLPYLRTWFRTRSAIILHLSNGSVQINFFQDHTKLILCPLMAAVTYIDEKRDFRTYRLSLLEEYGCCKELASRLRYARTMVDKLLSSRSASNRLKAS
# TbPYK confirm: qHTS of Trypanosoma Brucei Inhibitors: Confirmatory Assay for Cherry-picked Compounds; recombinant TbPYK, Kinase-Glo ATP luminescence; Potency, µM (top dose mostly 76.9 µM), for the others: top-dose activity change, negative = inhibition, actives largely listed as inhibitors; shares compounds with PLK1 PBD block; AID 720569, 2013; 890 tested, 67% active; also: nearly all actives have a fitted effect of over 70% in size
# TbPYK orthogonal: qHTS of Trypanosoma Brucei Inhibitors: Orthogonal Assay for Cherry-picked Compounds | shares compounds with PLK1 PBD block | recombinant TbPYK, ADP-Glo luminescence, 60 min | Potency, µM (doses to about 76.9 µM), for inactives: top-dose activity change, negative = inhibition, usual class: inhibitors | 890 tested, 62% active; also: nearly all actives have a fitted effect of over 75% in size
# * marks the source's active call; other numbers are inactive results; ? = inconclusive; · = no result shown; [ ] = another dose, or the depositor's remark. Unless noted, calls follow the shape of the dose curve; as a rule, active = well fitted curve in the direction sought with a large enough effect; inconclusive = small, poorly fitted or top-dose-only effect, or another doubt; inactive = no such curve, though single readings can be large; an effect the other way counts as inactive or inconclusive. Unless noted, % is scaled to controls: 0 for no effect and ±100 for the full control effect; potency is read from the fitted curve at half-maximal effect.
SMILES,Sfp inh,RORg inh,Gal4-VP16 FLuc,ALDH1A1 inh,PLK1 PBD block,TbPYK confirm,TbPYK orthogonal
CCC(=O)NC1=C(Cl)C(=O)C(NC(=O)CC)=C(Cl)C1=O,0.56µM*,2.8µM*,7.1µM*,?,1.7µM*,0.25µM*,0.4µM*
CN(C(=O)c1ccc(Br)o1)C1CCCCC1,27%,28%,?,·,-2%,·,·
Cc1ccc(/C=C/C(=O)Nc2ccc(S(N)(=O)=O)cc2)o1,10µM*,-9%,2%,25µM*,30µM*,5µM*,5.6µM*
CCOC(=O)[C@]12CCCC=C1N(Cc1ccc(Cl)cc1Cl)C(=O)[C@H](CC(=O)NCc1cccc3ccccc13)C2,·,·,·,·,-8%,·,·
CC(=O)NS(=O)(=O)c1ccc(NC(=O)/C=C/c2ccc(C)o2)cc1,5µM*,21%,1%,13µM*,21µM*,5µM*,7.9µM*
CC1=NOC(=O)/C1=C\c1ccc(-c2ccccc2Br)o1,56µM*,25%,0%,18µM*,0.42µM*,?,-29%
O=C(Nc1ccccc1)c1ccc2nc(-c3ccco3)c(-c3ccco3)nc2c1,20µM*,-20%,?,0.18µM*,27µM*,?,?
COCc1ccc([C@@H]2C[C@H]3CN(Cc4cccnc4)C(=O)[C@]34CCCN24)o1,10%,-2%,2%,1%,-7%,·,·
CC(C)n1c(=O)[nH][nH]c1=S,8.9µM*,-1%,0%,0.79µM*,11µM*,1µM*,2.5µM*
C/C(=N\Nc1ccccc1)c1cccc(N)c1,-10%,16%,?,·,-21%,·,·
CC1(C(=O)NCc2ccccc2)CN(S(C)(=O)=O)CC(=O)N1CCCn1ccnc1 (stereo not given),·,·,·,·,2%,·,·
COc1ccc(-c2nc3ccccc3nc2-c2ccc(OC)cc2)cc1,10%,28%,-6%,·,-14%,·,·
COc1ccc([C@]23Cc4cc(OC)c(OC)cc4C(O2)C2=C(CC(C)(C)CC2=O)O3)cc1,1%,1%[10 µM],-3%[10 µM],·,·,·,·
CCN(CC)Cc1cc(O)c(CN(CC)CC)cc1O,10µM*,-13%,-1%,?,4.2µM*,-99%,10µM*
Cc1ccc(/C=C/C(=O)NCC2COc3ccccc3O2)o1 (stereo not given),6.3µM*,?,26%,6.3µM*,?,25µM*,22µM*
Cc1ccc(-n2c(N)c(C(=O)N3CCN(C)CC3)sc2=S)cc1,-93%,-6%,-5%,22µM*,3µM*,0.63µM*,4.5µM*
C1=CC2c3ccccc3NC(c3ccncc3)C2C1 (stereo not given),32µM*,?,-2%,10µM*,?,18µM*,16µM*
CC(C)NC(=O)C1(C)CCN1Cc1ccc(Cl)cc1 (stereo not given),·,·,·,·,2%,·,·
Cc1ccc(/C=C/C(=O)NCc2ccc3c(c2)OCO3)o1,-91%,-1%,-3%,?,?,11µM*,14µM*
CCOc1cc(/C=N/N=C2/NC(=O)C(CC(=O)O)S2)ccc1OCc1ccc(Cl)cc1 (stereo not given),3%,30%,3%,?,?,16µM*,32µM*
CCN1CCN(C2=C(NS(=O)(=O)c3ccc(NC(C)=O)cc3)C(=O)c3ccccc3C2=O)CC1,-1%,?,?,·,-13%,·,·
O=C(C[n+]1ccc(-c2nnc3n2CCCCC3)cc1)c1ccc(Cl)cc1,-11%,8%,-2%,·,-7%,·,·
Cc1ccc(S(=O)(=O)N(C(=O)c2ccco2)c2cc3sc(=O)oc3c3ccccc23)cc1,8.9µM*,-39%,?,32µM*,-7%,-29%,?
COC(=O)Cn1cc(C(=O)C2CC2)c2ccccc21,11%,?,-17%,10%,-10%,·,·
Cc1ccc(NC(=O)NC2CCCCC2)c(C)c1,-1%,14%,10%,-1%,-2%,·,·
SMILES,Sfp inh,RORg inh,Gal4-VP16 FLuc,ALDH1A1 inh,PLK1 PBD block,TbPYK confirm,TbPYK orthogonal
C=CCn1c(Cc2c[nH]c3ccccc23)nnc1SCC(=O)NCc1ccccc1,15%,17%,0%,26%,-7%,·,·
CCOc1ccccc1NC(=O)COC(=O)C12CC3CC(CC(O)(C3)C1)C2,·,·,·,·,3%,·,·
COC(=O)c1ccc(CCc2cc(O)c(Br)cc2O)cc1,·,·,·,·,?,32µM*,35µM*
O=C(NCc1ccccc1)c1ccc2nc(-c3ccco3)c(-c3ccco3)nc2c1,7.1µM*,2%,8%,?,7.5µM*,18µM*,18µM*
Cc1noc(C)c1COc1ccc(C(=O)NNC(=O)c2ccccc2)cc1,·,·,·,·,-6%,·,·
CCCCCCCCCCC(C)=O,25%,8%,2%,·,·,·,·
CCCCCCN1C[C@H](n2cc(C3CC3)nn2)[C@@H](O)C[C@@H]1c1ccc(Cl)cc1,·,·,·,·,5%,·,·
C/C(=N\NC(=O)c1cccc(C)c1)c1cccc(NC(=O)c2ccco2)c1,5%,-29%,-12%,7%,-5%,·,·
O=S(=O)(c1ccc(Cl)nc1)N1CCN(c2ncccn2)CC1,15%,-29%,-4%,·,-3%,·,·
CC(C)(C)C1=Nn2c(nnc2-c2n[nH]c3c2CCC3)SC1,25µM*,-29%,4%,?,24µM*,10µM*,10µM*
Cc1ccc(C2=CSC3=NCCN23)c(C)c1,-26%,-21%,-8%,?,?,13µM*,16µM*
O=C(NCCCO)c1ccc2nc(-c3ccco3)c(-c3ccco3)nc2c1,10µM*,-17%,-5%,?,30µM*,22µM*,35µM*
Cc1ccc(N2C(=O)c3ccc(C(=O)N4CCN(c5ccc(C)c(C)c5)CC4)cc3C2=O)cc1,10%,20%,-8%,7%,-7%,·,·
Cc1ccc(/C=C/C(=O)NCCc2cccc(Cl)c2)o1,20µM*,?,-7%,·,30µM*,3.5µM*,4µM*
Cc1ccc(NC(=O)c2ccc(Cl)c(N3C(=O)C=CC3=O)c2)cc1,2.8µM*,7.9µM*,3.2µM*,3.2µM*,3.4µM*,5.6µM*,13µM*
CCc1cc2c(nc1CC)CCN(CC/C(C)=N/O[C@@H](C)CN1CCCCc3nc(C)c(C)cc31)C2,2%,-1%[10 µM],4%[10 µM],6%[13.5 µM],·,·,·
Cc1ccc(C(=O)N/C(=C/c2ccco2)C(=O)O)cc1,8%,-19%,3%,6%,-10%,·,·
